Values without a mark were called inactive. No rule for the calls is given here.
What follows are molecules tested against Pantothenate synthetase (Mycobacterium tuberculosis (strain ATCC 25618 / H37Rv)) (UniProt P9WIL5) (assay: Coupled enzyme confirmation of inhibitors against recombinant Mtb PanC (AID 375;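 also: 0% = full reaction with vehicle and 100% = no enzyme background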)). Conditions: coupled enzyme assay; at 10 µM, active compounds read high.
Sequence of Pantothenate synthetase (Mycobacterium tuberculosis (strain ATCC 25618 / H37Rv)) (P9WIL5 whole entry, looked up): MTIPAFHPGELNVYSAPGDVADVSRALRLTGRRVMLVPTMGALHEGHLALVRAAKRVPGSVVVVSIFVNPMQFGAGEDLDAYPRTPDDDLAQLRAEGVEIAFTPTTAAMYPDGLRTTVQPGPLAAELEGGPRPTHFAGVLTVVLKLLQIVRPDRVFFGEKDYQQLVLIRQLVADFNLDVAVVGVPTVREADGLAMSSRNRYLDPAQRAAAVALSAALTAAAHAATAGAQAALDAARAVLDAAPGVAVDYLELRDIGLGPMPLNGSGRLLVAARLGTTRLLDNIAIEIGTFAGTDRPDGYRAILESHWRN

| SMILES | inhibition [%] |
| --- | --- |
| CC(C)Nc1ncnc2c1cnn2-c1ccccc1 | 0 |
| Cc1cc2c(=O)n(Cc3ccco3)c(SCC(=O)NCc3ccco3)nc2s1 | 3 |
| COc1ccc(C)cc1-n1nnnc1SCC(=O)NC(=O)NCc1ccco1 | 11 |
| CCOC(=O)c1c(NC(=O)c2cccs2)sc2c1CCN(C(=O)OCC)C2 | 0 |
| CC(=O)Nc1cc(N2C(=O)CCC2=O)ccc1Cl | 0 |
| CC(=O)Nc1ccc(-c2nn[nH]n2)cc1Cl | 0 |
| COc1ccccc1OCCOCCn1cnc2ccccc2c1=O | 0 |
| CCC(Sc1ccc(C(=O)O)cc1)C(=O)O (stereo not given) | 2 |
| CN1C(=S)SC(C)(NO)C1(C)C (stereo not given) | 0 |
| CCCCNC(=O)CN(C1CCCCC1)S(C)(=O)=O | 8 |
| Cc1ccccc1NC(=O)C1CCC(C)(C(=O)O)C1(C)C (stereo not given) | 0 |
| N#Cc1c(NC(=O)c2ccc(Br)o2)n(-c2ccccc2)c2nc3ccccc3nc12 | 2 |
| Cc1cccc(C(=O)O)c1NC(=O)c1ccc(F)cc1 | 1 |
| Cc1c(Cl)cccc1NC(=O)CCN1CCCCC1 | 0 |
| CC(C)(C)c1cc(C(=O)O)nn1-c1ccccc1 | 0 |
| CC(C)COC(=O)C1C2C=CC3(CN(C(C)c4ccc(Br)cc4)C(=O)C13)O2 (stereo not given) | 8 |
| COCCn1c(C)cc(C(=O)COC(=O)c2n[nH]c3ccccc23)c1C | 1 |
| c1ccc(N=P(c2nc3ccccc3o2)(N2CCOCC2)N2CCOCC2)cc1 | 0 |
| Cc1cc(C)nc(NC(=O)c2c(-c3c(Cl)cccc3Cl)noc2C)n1 | 2 |
| Nc1ccc(C(=O)OCCCc2nc3ccccc3[nH]2)cc1 | 3 |

| SMILES | inhibition [%] |
| --- | --- |
| CCCCN=CC1=C(O)C(C(=O)OC)C(C)(C)CC1=O (stereo not given) | 0 |
| CSc1nc(N)nc(SCCS(=O)(=O)c2ccc(Cl)cc2)c1C#N | 0 |
| COc1ccccc1OCCOc1ccccc1/C=N/n1cnnc1 | 6 |
| CC1(C)Cc2cccc(OCC(O)CN3CCN(c4ccccn4)CC3)c2O1 (stereo not given) | 0 |
| c1n[nH]c(SCCCCSc2ncn[nH]2)n1 | 6 |
| C(=C\c1ccccc1)/CN1CCN(Cc2ccc3c(c2)OCCO3)CC1 | 1 |
| C#CC1(O)CC(C)N(C)C(C)C1 (stereo not given) | 6 |
| COc1ccc(-c2noc(COc3ccc(Cl)c(C)c3)n2)cc1 | 0 |
| COC(=O)CNC(=O)COC(=O)c1cc(Cl)cc(Cl)c1N | 0 |
| COc1cc(-c2c(C#N)c(N)nc3c2CCCC3)cc(OC)c1OC | 5 |
| Cc1oc(-c2cccc(Cl)c2)nc1CN1CCC(C(=O)N2CCN(c3ccccc3F)CC2)CC1 | 2 |
| Cc1ccc(NC(=O)CCC(=O)OCC(F)(F)C(F)F)cc1 | 0 |
| COc1ccccc1OCC(=O)N1CCNC1=O | 0 |
| Cc1sc2nc3n(c(=O)c2c1C)NC(=O)CC3 | 0 |
| CC1Cc2ccccc2N1S(=O)(=O)c1cccc(C(=O)OCC(=O)NC2CCS(=O)(=O)C2)c1 (stereo not given) | 0 |
| CCCOc1ccc(N2CC(C(=O)Nc3ccc4c(c3)OCO4)CC2=O)cc1 (stereo not given) | 6 |
| N[C@@H](Cc1ccccc1)c1nnc2sc(SCc3ccccc3)nn12 | 1 |
| Cc1nn(Cc2ccccc2)c(C)c1NC(=O)CCC(=O)O | 2 |
| CCOc1ccc(-n2cc(C(=O)N3CCN(C)CC3)c3cc(OC)c(OC)cc3c2=O)cc1 | 0 |
| COC(=O)C(C)Sc1nc2c(c(=O)n(C)c(=O)n2C)n1Cc1cccc(C)c1 (stereo not given) | 2 |

Source: PubChem BioAssay
